This note sets out measurements from PubChem BioAssay (NCI).

Compounds without any hit were thinned out: in the full panel of roughly 83,000, 20% have a hit.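 Method: cells in 96-well plates; compound added at one concentration; 48 h incubation; percent growth measured; values under 10 scored active.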 Values without a mark were called inactive. Activity calls are given as the source filed them.

The subject of this assay is MDA-MB-468 breast. Put plainly: NCI-60 one-dose screen, 48 h (100 = growth as untreated, 0 = no growth, -100 = all killed). To be noted: 10 µM unless noted.
Take `Cc1cccc(NCS(=O)(=O)O)c1`: the growth is 93.7%.

Turning to `COc1ccc2c(c1)nnc1c3cccnc3[nH]c21`, the growth is -92.6% (active).

Turning to `COC(=O)CCCNS(=O)(=O)c1cc(C(=O)Nc2ccc(NC(=O)c3cc(S(=O)(=O)NCCCC(=O)OC)c(O)c(O)c3O)cc2)c(O)c(O)c1O`, the growth was 98.7%.

For the compound `O=[N+]([O-])c1ccc(Oc2cccnc2)c([N+](=O)[O-])c1`, the growth is 21.6%.

For the compound `N=C1/C(=C2\NC3C=CC=CC3S2)C(c2ccc(Cl)cc2)C2C(=O)N(c3ccccc3)C(=S)N12` (configuration not stated), the growth is 97.9%.

Consider `O=C(CCN1CCCC1)Nc1ccc2c(NCc3ccc(F)cc3)c3ccccc3nc2c1`, for which the growth is -46.1% (active).

Take `COC1(OC)C2(Cl)CCC1(Cl)C(Cl)=C2Cl`: the growth is 111%.

On to `O=S(=O)(Nc1cc(Cl)cc(Cl)c1)c1ccc(-c2cnc(C3CC3)o2)cc1`, for which the growth is 2.06% (active).

As for `Cc1nn(-c2nc(-c3cc4ccccc4oc3=O)cs2)c(C)c1N=Nc1ccccc1`, the growth is 103%.

As to `COc1cc2cc3cc4cc(OC)c(OC)cc4c(C)[n+]3cc2cc1OC` (tested in a mixture with another compound), the growth is 44%.

Turning to `COc1ccccc1/C=C1\Oc2cc(OCCN3CCCC3)ccc2C1=O`, the growth is 56.3%.

In the case of `O=c1oc2ccc(Cl)cc2c(=O)n1-c1ccc(Cl)cc1F`, the growth is 2.01% (active).

Consider `Nc1ncnc2c1nc(N)n2C1OC(CO)C(O)C1O` (configuration not stated), for which the growth was -73.6% (active).

`COc1ccc2[nH]c(C(=O)OCc3ccc4cccc(O)c4n3)cc2c1`: the growth is -70.8% (active).

For `O=S(=O)(Nc1ccc(-c2nc(-c3cccc(OCCN4CCOCC4)c3)c(-c3ccnc(Br)c3)[nH]2)cc1)c1ccccc1`, the growth is 1.46% (active).

`C[n+]1c(-c2ccccc2)c2cc(N)ccc2c2ccccc21`: the growth is -15.4% (active).

On to `O=C(Nc1ccc(Cl)cc1F)c1cc(I)ccc1O`, for which the growth was 41.4%.

On to `CC1=NOC(=O)/C1=C\c1ccc(O)cc1`, for which the growth was 103%.

Take `Cc1cccc2c(=O)c3c(sc12)c(N1CCNCC1)nc1ccccc13`: the growth is 65.4%.

For `CC(=O)Cc1nsc(NC(=O)c2cc(-c3cc(Cl)ccc3Cl)oc2C)n1`, the growth is 100%.

`O=C1CC(SC(=S)C2CCCC2=O)C(=O)N1` (configuration not stated): the growth was 106%.

As to `C#Cc1nc(Nc2cc(C)[nH]n2)c2ccccc2n1`, the growth was -23.2% (active).

Regarding `CC(=O)c1cc2c(N)c(C(=O)Nc3cccc4c3OCCO4)sc2nc1C`, the growth is 86.1%.

With `COc1ccc2c(c1)C(=O)c1c-2c(=O)n(CCCN(C)C)c2cc(OC)c(OC)cc12`, the growth is 44.5%.

`O=C1[C@H]2Cc3c([nH]c4ccccc34)[C@@H](c3ccc(Br)cc3)N2C(=O)CN1C1CCN(Cc2ccccc2)CC1`: the growth is -4.01% (active).

For `CC(C)c1cc(N=O)cc(C(C)C)c1O`, the growth was 81.8%.

For the compound `COc1cc(/C=N/Nc2ccc(Br)cc2)cc(OC)c1OC`, the growth was 49.5%.
